From PubChem BioAssay (EPA / NIEHS) come the findings set out here.

Records with an inconclusive call do not appear. Calls of active or inactive are those of the source. How the source made its calls, unless noted: active means hit-call score of the fitted dose curve at least 0.9, where 1 is the maximum; inconclusive means response in the unintended direction; inactive means score below 0.9.

The nature of assay [1]: Tanguay_ZF_120hpf_SWIM_legacy: (Legacy) Oregon State University Tanguay Lab 120 Hour Post-fertilization zebrafish Assay for Swim Bladder Malformation (AID 2283654).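 Further: swim bladder malformation in each larva scored yes or no under brightfield.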 Put shortly:
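Embryos lacking chorions were exposed individually and statically to test chemical from 6 to 120 hpf at 28C, with 0.64% DMSO as vehicle. At 120 hpf, swim bladder malformation was recorded as present or absent by brightfield microscopy.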

Assay [2] can be described thus: Tanguay_ZF_120hpf_TRUN_legacy: (Legacy) Oregon State University Tanguay Lab 120 Hour Post-fertilization zebrafish Assay for Truncated Body (AID 2283655). The essentials:
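Tropical 5D wild-type embryos, dechorionated with pronase at 4 hpf, were placed singly in wells at 6 hpf and statically exposed at 28C until 120 hpf, final DMSO 0.64%. Truncated body was scored present/absent by brightfield microscopy.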

Read-out in assay [3]: ABC Transporter (ABCB1), ABCB1 (gene 5243)
Briefly: CLD_ABCB1_6hr: CellzDirect (CLD) Gene Expression Assay for ABC Transporter (ABCB1) at 6 hours (AID 2283659).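 Further: hits raise ABCB1 transcript above the DMSO vehicle baseline.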 Put shortly:
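Primary human hepatocytes (two donor preparations) dosed daily for two days with chemicals at multiple concentrations, 0.2% DMSO vehicle; harvested 6 h post-dose. ABCB1 mRNA induction quantified by qNPA chemiluminescence; gain-of-signal fitted versus DMSO.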

Read-out in assay [4]: xenobiotic metabolism (CYP1A1), CYP1A1 (gene 1543)
Briefly: CLD_CYP1A1_6hr: CellzDirect (CLD) Gene Expression Assay for xenobiotic metabolism (CYP1A1) at 6 hours (AID 2283661).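 On AC50: potency for transcript induction above DMSO vehicle baseline.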 The essentials:
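Primary human hepatocytes from two donors, compound versus 0.2% DMSO vehicle. CYP1A1 mRNA measured 6 h after dosing by quantitative nuclease protection assay with chemiluminescent read-out; induction fitted relative to DMSO, cytotoxicity flagged by microscopy.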

Assay [5] in a line: Tanguay_ZF_120hpf_TR_legacy: (Legacy) Oregon State University Tanguay Lab 120 Hour Post-fertilization zebrafish Assay for Touch Response (AID 2283667). Put shortly:
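5D WT embryos; static exposure to 120 hpf, 28C, sealed/dark; DMSO 0.64% v/v final. TR scored present/absent; dead embryos excluded. Pos ctrl 5uM trimethyltin chloride.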

Read-out in assay [6]: ABC Transporter (ABCB11), ABCB11 (gene 8647)
The experiment in a line: CLD_ABCB11_24hr: CellzDirect (CLD) Gene Expression Assay for ABC Transporter (ABCB11) at 24 hours (AID 2283674; active means hit-call score of the fitted dose curve at least 0.9, where 1 is the maximum; inactive means score below 0.9). Put shortly: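 Primary human hepatocytes were dosed daily for two days, with 0.2% DMSO vehicle. ABCB11 mRNA induction was measured at 24 hours by quantitative nuclease protection assay with chemiluminescence. Gain of signal was fitted relative to DMSO.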

Read-out in assay [7]: ABC Transporter (ABCB11), ABCB11 (gene 8647)
The experiment in a line: CLD_ABCB11_6hr: CellzDirect (CLD) Gene Expression Assay for ABC Transporter (ABCB11) at 6 hours (AID 2283675).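 Further: hits raise ABCB11 mRNA level so AC50 marks induction.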 The essentials: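 Human primary hepatocytes (two donor preparations) given fresh chemical daily at multiple concentrations, vehicle 0.2% DMSO. ABCB11 mRNA induction measured 6 h after dosing by qNPA chemiluminescence versus DMSO; cytotoxicity annotated from morphology.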

The subject of assay [8] is Thyroperoxidase (TPO), gene 54314. Briefly: CCTE_Simmons_AUR_rTPO: CCTE's Amplex UltraRed Assay for Thyroperoxidase (TPO) Inhibition, Simmons Lab (AID 2283662).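 Further: potency for loss of signal meaning inhibition of peroxidase activity.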 The essentials: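 Rat thyroid microsomes (5 ug protein) were incubated with test compound (8 concentrations, 5 nM–87.5 uM final, 0.5% DMSO), 25 uM Amplex UltraRed and 300 uM H2O2 in 200 mM phosphate buffer for 30 min at 37C in the dark; fluorescence read at 544/590 nm.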

Read-out in assay [9]: xenobiotic metabolism (CYP1A2), CYP1A2 (gene 1544)
The experiment in a line: CLD_CYP1A2_6hr: CellzDirect (CLD) Gene Expression Assay for xenobiotic metabolism (CYP1A2) at 6 hours (AID 2283663).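 On AC50: potency is for induction meaning a rise in mRNA above DMSO.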 The essentials: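 Primary human hepatocytes from two donor preparations, dosed daily with multiple concentrations in 0.2% DMSO and harvested at 6 h. CYP1A2 mRNA induction measured by chemiluminescent qNPA, gain of signal fitted against DMSO; cytotoxicity flagged morphologically.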

The nature of assay [10]: CCTE_Simmons_CellTiterGLO_HEK293T: Viability Assessment in CCTE's Assays for Thyroperoxidase (TPO) Inhibition, Simmons Lab (AID 2283665).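 On AC50: cells exposed to compound for 24 h before readout; actives reduce ATP signal below DMSO vehicle meaning cytotoxicity.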 Put shortly: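 Cytotoxicity counter-screen: human HEK293T cells in low-serum (1% FBS) medium receive test chemical, 5 nM to 87.5 uM final, for 24 h; ATP is quantified by luciferase luminescence.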
For orientation: ATP-based viability assays read luminescence as a measure of living cells.

Read-out in assay [11]: glucuronosyltransferase (UGT1A1), UGT1A1 (gene 54658)
Briefly: CLD_UGT1A1_6hr: CellzDirect (CLD) Gene Expression Assay for glucuronosyltransferase (UGT1A1) at 6 hours (AID 2283672). Put shortly: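 Primary human hepatocytes from two donor preparations, dosed with fresh solutions in 0.2% DMSO, harvested at 6 h. UGT1A1 mRNA measured by qNPA chemiluminescence; induction fitted upward versus DMSO.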

Read-out in assay [12]: Broad substrate specificity ATP-binding cassette transporter ABCG2 (Homo sapiens) (UniProt Q9UNQ0)
The experiment in a line: CLD_ABCG2_6hr: CellzDirect (CLD) Gene Expression Assay for ABC Transporter (ABCG2) at 6 hours (AID 2283660). Put shortly: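 Primary human hepatocytes dosed daily with chemicals at multiple concentrations (0.2% DMSO vehicle), harvested 6 h after dosing. ABCG2 mRNA induction read by quantitative nuclease protection assay (qNPA) chemiluminescence; gain of signal fitted against DMSO baseline.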

Read-out in assay [13]: sulfotransferase (SULT2A), SULT2A1 (gene 6822)
Briefly: CLD_SULT2A_6hr: CellzDirect (CLD) Gene Expression Assay for sulfotransferase (SULT2A) at 6 hours (AID 2283669).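 Further: hits raise transcript level above the DMSO vehicle baseline.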 The essentials: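 Primary human hepatocytes from two donor preparations were dosed daily with chemicals or 0.2% DMSO and harvested at 6 h. Transcript induction read by qNPA chemiluminescence, fitted for gain of signal relative to DMSO; morphology-based cytotoxicity annotated.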

Read-out in assay [14]: xenobiotic metabolism (CYP1A1), CYP1A1 (gene 1543)
The experiment in a line: CLD_CYP1A1_24hr: CellzDirect (CLD) Gene Expression Assay for xenobiotic metabolism (CYP1A1) at 24 hours (AID 2283673).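 Further: CYP1A1 mRNA level by quantitative nuclease protection with chemiluminescence.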 Put shortly:
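Primary human hepatocytes dosed daily with fresh solutions in 0.2% DMSO vehicle. mRNA measured at 24 h by quantitative nuclease protection assay with chemiluminescence; gain-of-signal fit versus DMSO, with morphology-based cytotoxicity flags.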

Chain of Broad substrate specificity ATP-binding cassette transporter ABCG2 (Homo sapiens) (Q9UNQ0 whole entry, looked up): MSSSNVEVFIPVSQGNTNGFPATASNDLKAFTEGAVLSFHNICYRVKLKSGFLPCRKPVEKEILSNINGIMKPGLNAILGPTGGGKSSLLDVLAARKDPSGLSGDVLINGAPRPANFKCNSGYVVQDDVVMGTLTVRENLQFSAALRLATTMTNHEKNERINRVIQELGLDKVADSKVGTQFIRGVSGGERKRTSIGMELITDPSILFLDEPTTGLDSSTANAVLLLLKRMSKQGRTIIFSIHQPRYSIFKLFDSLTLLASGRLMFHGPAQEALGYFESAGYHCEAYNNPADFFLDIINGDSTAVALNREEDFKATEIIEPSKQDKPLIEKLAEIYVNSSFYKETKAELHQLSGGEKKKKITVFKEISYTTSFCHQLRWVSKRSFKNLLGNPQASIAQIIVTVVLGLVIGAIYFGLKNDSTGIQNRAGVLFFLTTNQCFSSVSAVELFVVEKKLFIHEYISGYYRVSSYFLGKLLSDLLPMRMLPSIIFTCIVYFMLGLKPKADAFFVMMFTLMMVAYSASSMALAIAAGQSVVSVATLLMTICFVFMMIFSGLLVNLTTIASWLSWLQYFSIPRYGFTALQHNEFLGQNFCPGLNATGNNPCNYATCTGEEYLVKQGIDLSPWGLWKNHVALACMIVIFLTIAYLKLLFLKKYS

Take `CC(C)N1C(=O)c2ccccc2NS1(=O)=O`: the call in assay [1], in assay [2], in [3], in assay [4], in [5] and in assay [6] was inactive. The molecule was called inactive in assay [7].
As for `O=P(O)(O)CCCl`, the result in assay [1], in assay [2], in assay [9], in [10], in [5] and in assay [6] was inactive. In assay [7], the molecule was classed as inactive. Moreover, the AC50 in assay [8] is 18.2 µM (active).
As for `CCOC(=O)C(C)OC(=O)c1cc(Oc2ccc(C(F)(F)F)cc2Cl)ccc1[N+](=O)[O-]` (centres undefined), the outcome in [1], in assay [2], in assay [3] and in assay [5] was inactive.
For `N#Cc1c(Cl)cccc1Cl`, the call in assay [1], in assay [2], in assay [3], in assay [5], in [11] and in [7] was inactive.
Take `N#Cc1c[nH]cc1-c1cccc2c1OC(F)(F)O2`: the result in assay [1], in assay [2], in assay [5] and in [11] was inactive. Besides, the AC50 in assay [9] was 0.554 µM (active).
Regarding `CCN(CC)C(=O)C(C)Oc1cccc2ccccc12` (centres undefined), the call in [1], in assay [2] and in assay [5] was inactive. For the same molecule, the AC50 in assay [8] was 26.3 µM (active); in assay [9], 4.15 µM (active); in assay [10], 87.8 µM (active).
As to `Clc1nc(Cl)nc(Nc2ccccc2Cl)n1`, the result in assay [2], in [12], in assay [5], in assay [6] and in assay [7] was inactive. Besides, the AC50 was 6.29 µM (active) in assay [8] and 83.1 µM (active) in [10].
For the molecule `CNC(=O)Oc1cccc2ccccc12`, the result in assay [1], in assay [2], in [5], in assay [13], in assay [11] and in assay [7] was inactive. In assay [4], the AC50 was 4.68 µM (active).
Take `O=C(O)c1c(Cl)ccc2cc(Cl)cnc12`: the outcome in assay [1], in assay [3], in assay [4], in assay [9], in assay [5] and in assay [13] was inactive. The call in assay [14] and in assay [7] was inactive.
Regarding `CC1(C)C(C(=O)OC(C#N)c2cccc(Oc3ccccc3)c2)C1(C)C` (centres undefined), the call in assay [1], in [2], in assay [3], in assay [9], in [5] and in assay [11] was inactive.

For orientation: AC50 means the concentration giving half of the maximal activity seen.
